Rows were chosen to be rich in hits. Some 6.6% of all compounds tested hit in one or more screens of this group.
Fluor 339 460 – intrinsic fluorescence of library compounds, ex339/em460 – biochemical, MLSMR library, data from DPM-DC assay, artefact control, profiling panel; compound autofluorescence, ex339/em460 nm, NADH buffer; active compounds read high; 1 = no-compound wells, NADH background; fluorescence fold increase at 10 µM; 65,000 tested, 5.5% active; AID 709, 2007;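 active = at 10 µM, mean starting fluorescence two-fold or more over control wells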;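 also: signal is the first read of a kinetic run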
NADH enzymes – inhibitors of PK/LDH coupling enzymes, profiling panel, artefact control, biochemical, MLSMR library; coupled PK/LDH NADH assays, four targets; IC50, µM (top dose mostly 10 µM); 65,000 tested, 0.02% active;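 active = single-dose screening hits from any of four coupled enzyme assays that gave an IC50 when retested across doses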;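 also: the DPM-DC format reads NADH fluorescence rather than 340 nm absorbance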
Spn DPM-DC inh – S. pneumoniae DPM-DC inhibitors, primary screen, biochemical, PK/LDH-coupled NADH fluorescence; diphosphomevalonate decarboxylase (Streptococcus pneumoniae D39); calls only at 10 µM; purified DPM-DC; AID 556, 2006; 65,000 tested, 0.49% active;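 active = the 320 compounds with the highest percent inhibition in the single-dose primary screen, excluding strongly autofluorescent ones, cut at about 32% in these data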;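 also: kinetic rate of NADH fluorescence loss reporting ADP formed by the decarboxylase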
Spn MK inh – S. pneumoniae MK inhibitors, primary screen, biochemical, PK/LDH-coupled NADH absorbance. purified MK, PK/LDH-coupled NADH absorbance 340 nm. inhibition, % at 10 µM. 65,000 tested, 0.48% active. mevalonate kinase [Streptococcus pneumoniae D39];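 active = ranked among the strongest by inhibition in the single 10 µM screen, a fixed top-ranked set picked for dose follow-up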
Spn PMK inh – S. pneumoniae PMK inhibitors, primary screen, biochemical, mevalonate pathway, pilot trial included; phosphomevalonate kinase (Streptococcus pneumoniae D39); purified PMK, PK/LDH-coupled NADH absorbance 340 nm; inhibition, % at 10 µM; 65,000 tested, 0.49% active;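 active = top-ranked compounds by inhibition in the single 10 µM screen, taking a fixed number of the strongest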
A number is an active result; n = inactive; x = not tested or not shown; + = active, no number.

SMILES	Fluor 339 460	NADH enzymes	Spn DPM-DC inh	Spn MK inh	Spn PMK inh
COC(=O)c1cc(-c2c(C)oc3cc(OC)ccc3c2=O)c(C)o1	n	n	n	n	n
CC(C)(C)OC(=O)NC(CCCCNC=O)C(=O)O (stereo unspecified)	n	n	n	n	n
CCN(CC)CCn1cnc2c([nH]c3cccc(OC)c32)c1=O	3.73	n	x	n	n
Cc1sc2nc3n(c(=O)c2c1C)Cc1ccccc1-3	3.7	n	x	n	n
CCN(CC)C(=O)C1CCCN(Cc2ccc(OC)c(C)c2C)C1 (stereo unspecified)	n	n	n	56	n
CC1CN(c2oc(-c3cccs3)nc2C#N)CC(C)O1 (stereo unspecified)	2.4	n	x	n	n
Cc1cc(NC(=O)CSc2nnnn2C2CCCC2)no1	2.8	n	n	n	n
CCOC(=O)c1c(-c2ccccc2)[nH]c2ccc(O)cc12	3.7	n	x	n	n
COCC(=O)Nc1nc2n(n1)C(c1ccc(OC)cc1)CC(c1ccc(OC)cc1)N2 (stereo unspecified)	n	n	n	n	n
CCOC(=O)N1CCC(NC(=O)c2cnn3cccnc23)CC1	2.15	n	n	n	n
CCN1CCN(c2oc(-c3ccc(OC)cc3)nc2C#N)CC1	3.8	n	x	n	n
Cc1cccc(C2CC(c3ccc(Br)cc3)Nc3nc(N)nn32)c1 (stereo unspecified)	n	n	n	n	n
N#Cc1nc(-c2ccco2)oc1NCCN1CCOCC1	3	n	n	n	n
CCC(C)(C)n1nnnc1C(c1cccnc1)N1CCCc2ccccc21 (stereo unspecified)	n	n	n	n	28
O=C(CSc1ccc2nnc(-c3ccccn3)n2n1)NCc1ccco1	n	n	n	n	n
O=C(CSc1ccc2nnc(-c3cccc(F)c3)n2n1)NCC1CCCO1 (stereo unspecified)	2.1	n	n	n	n
COc1ccc2cc(C(=O)NCc3ccco3)c(=O)oc2c1	3.3	n	x	n	n
COc1ccc2cc3cc(C(=O)Nc4ccc5c(c4)OCCO5)oc3nc2c1	2.1	n	n	n	n
N#Cc1nc(-c2ccccc2F)oc1NCCN1CCOCC1	2.1	n	x	n	n
Cn1ncc2c(Nc3ccc(-c4ccccc4)cc3)ncnc21	3.06	n	+	n	n
Cc1oc2cc(O)cc(O)c2c(=O)c1-c1ccc2c(c1)OCCCO2	n	n	n	n	n
CN1/C(=N\O)c2cccc3cccc1c23	2.2	n	n	n	n
CCOc1ccccc1NC(=O)CCN1CCN(S(=O)(=O)c2ccc(Br)cc2)CC1	n	n	n	n	n
O=c1[nH]c(/C(=N\O)c2ccccc2)no1	n	n	n	n	n
CCOC(=O)C1=C(C)NC2=C(C(=O)C(C(=O)OCC)C(c3ccco3)C2)C1c1ccccn1 (stereo unspecified)	3.6	n	x	n	n
SMILES	Fluor 339 460	NADH enzymes	Spn DPM-DC inh	Spn MK inh	Spn PMK inh
COc1cccc(Oc2coc3c(CN4CCOCC4)c(O)ccc3c2=O)c1	3.89	n	x	n	n
O=C(C1CCN(Cc2ccc(OCc3ccccc3)cc2)CC1)N1CCCC1	n	n	n	59	34
COc1ccc(NC(=O)CSc2nnc(-c3cccs3)n2-c2ccccc2)cc1	n	n	n	n	n
CC(=O)Nc1ccc(C2Nc3ccccc3C(=O)N2C2CCCCC2)cc1 (stereo unspecified)	2.2	n	x	n	n
CN(C)CCN(Cc1ccccc1)c1ccccn1	n	n	n	n	n
CCCn1c(=NC(=O)c2ccco2)c(C(=O)OCC)cc2c(=O)n3ccccc3nc21	3.8	n	x	n	n
CC1(C)Cc2noc(N)c2C(C)(C)N1O	n	n	n	n	n
CCOC(=O)C1=C(C)NC2=C(C(=O)CC(C)(C)C2)C1c1cccc(C)n1 (stereo unspecified)	4.9	n	x	n	n
CCNc1nc(NC(C)(C)C)nc(N(C#N)CC)n1	n	n	n	n	25
O=C(NCc1ccco1)c1cc2ccc(O)cc2oc1=O	3.8	n	x	n	n
O=S(=O)(Cc1ccccc1)N1CCC(c2nc(-c3cccs3)no2)CC1	3.09	n	n	n	n
Cc1ccccc1COc1ccc(/C(O)=C2/C(=O)C(=O)N(CCCn3ccnc3)C2c2ccco2)cc1 (stereo unspecified)	n	n	n	n	n
Cc1nn(C)cc1C1C2=C(CC(C)(C)CC2=O)OC2=C1C(=O)CC(C)(C)C2	n	n	n	n	n
COC(=O)c1ccc2c(c1)N(Cc1nc(-c3cccc(Cl)c3)oc1C)C(=O)C1CCCN21 (stereo unspecified)	2.04	n	n	n	n
c1ccc(C2Nc3ccccc3-c3nc4ccccc4n32)nc1 (stereo unspecified)	2.34	n	x	n	n
COC(=O)c1ccc(NC(=O)NS(=O)(=O)c2ccc(C)cc2)cc1	n	n	n	n	n
CCOc1ccc(-c2nc(C#N)c(N3CCOCC3)o2)cc1	2.2	n	x	n	n
COC(=O)c1cc2c(=O)n3ccccc3nc2n(C)c1=N	3.8	n	x	n	n
c1ccc(-c2cnnc(SCc3cn4cccnc4n3)n2)cc1	n	n	n	n	n
COc1ccc(N2CCN(c3oc(-c4ccco4)nc3C#N)CC2)cc1	n	n	n	n	n
CCCN(CCC)S(=O)(=O)c1ccc(C(=O)Nc2nnc(-c3cc(OC)cc(OC)c3)o2)cc1	n	n	n	n	n
CCOc1ccc(-c2nc(C#N)c(N3CCN(Cc4ccccc4)CC3)o2)cc1	n	n	n	n	n
CCCCNC(=O)c1cccc(C(=O)NCCCC)c1	n	n	n	n	n
CN(C)CCCN(CCCNC(=O)/C=N/O)Cc1ccccc1	n	n	n	n	n
COc1ccc(-c2c3c(nc4sc(C(=O)Nc5cc(C)on5)c(N)c24)CCC3)cc1	2.6	n	+	n	n
SMILES	Fluor 339 460	NADH enzymes	Spn DPM-DC inh	Spn MK inh	Spn PMK inh
Cc1ccc2nc(-c3ccccn3)oc2c1	3.01	n	n	n	n
CCOc1ccccc1-c1nc(C(N)=O)c2[nH]c(=O)n(-c3ccccc3)c2n1	2.95	n	n	n	n
Cc1csc2nc(CNS(=O)(=O)c3cccnc3)cn12	n	n	n	n	n
COc1nc(-c2ccccc2)cc(-c2ccc(OC)c(OC)c2)n1	2.2	n	x	n	n
CCCc1nn(C)c2c1C(c1ccncc1)C(C#N)=C(N)O2 (stereo unspecified)	n	n	n	n	x
N#Cc1nc(-c2cccs2)oc1NCCCN1CCOCC1	2.3	n	x	n	n
O=C(Nc1ccon1)c1cnc2sccn2c1=O	3.2	n	n	n	n
CCOC(=O)c1nn(-c2ccccc2)c(=O)c2c(N)scc12	n	n	n	n	n
COc1ccccc1OCc1nc(C#N)c(N2CCC(C(N)=O)CC2)o1	n	n	n	n	n

Screens deposited in PubChem by SRMLSC.
